Experimental data published in PubChem BioAssay (NCI).
The panel holds about 83,000 compounds, 20% with a hit somewhere; the sample as a whole holds those more often.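 Method: cells in 96-well plates; compound added at one concentration; 48 h incubation; percent growth measured; values under 10 scored active.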 A number with no mark means an inactive call. Active and inactive are the calls of the source.

What was measured:
Test in all cases: NCI-60 one-dose screen, 48 h (100 = growth as untreated, 0 = no growth, -100 = all killed)
HCT-15 colon = conditions: 10 µM unless noted
HT29 colon = conditions: 10 µM unless noted
SNB-75 CNS = conditions: 10 µM unless noted
SNB-19 CNS = conditions: 10 µM unless noted
U251 CNS = conditions: 10 µM unless noted
PC-3 prostate = conditions: 10 µM unless noted
SK-MEL-5 melanoma = conditions: 10 µM unless noted
UACC-62 melanoma = conditions: 10 µM unless noted
LOX IMVI melanoma = conditions: 10 µM unless noted
SK-MEL-28 melanoma = conditions: 10 µM unless noted
SK-MEL-2 melanoma = conditions: 10 µM unless noted
EKVX NSCLC = conditions: 10 µM unless noted
SN12C renal = conditions: 10 µM unless noted
UO-31 renal = conditions: 10 µM unless noted
TK-10 renal = conditions: 10 µM unless noted
ACHN renal = conditions: 10 µM unless noted
CAKI-1 renal = conditions: 10 µM
A498 renal = conditions: 10 µM unless noted
CCRF-CEM leukemia = conditions: 10 µM unless noted
MOLT-4 leukemia = conditions: 10 µM unless noted

Row | Structure (SMILES) | growth (HCT-15 colon) | growth (HT29 colon) | growth (SNB-75 CNS) | growth (SNB-19 CNS) | growth (U251 CNS) | growth (PC-3 prostate) | growth (SK-MEL-5 melanoma) | growth (UACC-62 melanoma) | growth (LOX IMVI melanoma) | growth (SK-MEL-28 melanoma) | growth (SK-MEL-2 melanoma) | growth (EKVX NSCLC) | growth (SN12C renal) | growth (UO-31 renal) | growth (TK-10 renal) | growth (ACHN renal) | growth (CAKI-1 renal) | growth (A498 renal) | growth (CCRF-CEM leukemia) | growth (MOLT-4 leukemia)
1 | CS(=O)(=O)c1ccc(-c2nn(-c3ccccc3)cc2/C=C/C(=O)c2ccc(Br)cc2)cc1 | 64% | 97.8% | 107% | 85.6% | 86.1% | 89.1% | 92.4% | 78.9% | 67.5% | 102% | 103% | 87.5% | 88.1% | 79.6% | 107% | 94% | 84.6% | 84.1% | 41.8% | 60.6%
2 | CC(=O)Nc1nc2c(s1)C1=CC[C@H]3[C@@H]4CC[C@H](C(C)=O)[C@@]4(C)CC[C@@H]3[C@@]1(C)CC2 | 26.4% | 27.7% | 47.8% | 69% | 44.4% | 43% | 93.6% | 73.7% | 59.6% | 49% | 56.2% | 68.7% | 86.4% | 65.4% | 124% | 77.6% | 80.3% | 74.5% | 49% | 1.44% (active)
3 | O=C(CN1CCN(c2cc(=O)n(-c3ccccc3)c3ccccc23)CC1)Nc1ccc([N+](=O)[O-])cc1 | 95.1% | 105% | 88% | 87.1% | 93.9% | 84.7% | 74.1% | 63.4% | 89.3% | 101% | 101% | 88.7% | 87.2% | 62% | 93.3% | 87% | 98.1% | 88.2% | 98% | 90%
4 | Nc1nc(N)c2c(n1)NC(c1ccc(Cl)cc1)CC(c1ccc(Nc3nc(NCCO)nc(Nc4ccc(Cl)cc4)n3)cc1)=N2 (stereo not given) | 1.91% (active) | -21.8% (active) | 77.9% | 17.2% | -35.6% (active) | 44.1% | 48.4% | 91.2% | -90% (active) | 103% | 54.2% | 76.1% | 56.6% | 39.7% | 72.9% | 57.5% | 49.5% | 82.1% | 4.85% (active) | 3.59% (active)
5 | COc1cc(/C=C/C(=O)c2ccc(N3CCN(C)CC3)cc2)ccc1F | 36.4% | 46.5% | 58% | 66.9% | 76.2% | 61.5% | 95.6% | 88.6% | 17.8% | 98.3% | 115% | 88.4% | 81.2% | 56.5% | 124% | 79% | 63.6% | 98.7% | 53.8% | 88.5%
6 | O=C(NCCCNc1cc(-c2cn(-c3ccccc3)nc2-c2cccc(O)c2)ccn1)Nc1cccc(C(F)(F)F)c1 | -25.3% (active) | 9.99% (active) | 45% | 42.8% | 33.5% | 27.1% | 37.8% | 19.9% | 8.34% (active) | -12.1% (active) | 58.1% | 45.7% | 56.5% | 23.8% | 88.3% | 47.6% | 36.9% | 18.3% | 29.2% | 11.6%
7 | O=C(c1cccc(F)c1)n1ccc2cc(NC(=S)Nc3cccnc3)ccc21 | 89.6% | 103% | 90.6% | 86.5% | 95.1% | 96.5% | 99.6% | 86.8% | 99% | 106% | 102% | 105% | 95.9% | 83.3% | 94.8% | 103% | 97% | 92.4% | 83.1% | 84.9%
8 | C=C(C)[C@@H]1CC[C@]2(C)[C@H](CC=C3[C@@H]4CC(C)(C)CC[C@]4(C(=O)NCC#CCN4CCN(C)CC4)CC[C@]32C)[C@@]1(C)CCC#N | 21.4% | 26.8% | 67% | 72.5% | 53.6% | 37.3% | 53.4% | 79% | 12.3% | 96.9% | 94% | 81.6% | 76% | 60% | 83.9% | 78.5% | 30.7% | 84.1% | 48.9% | 19%
9 | O=C1CC2(CCOCC2)Oc2ncccc21 | -62.6% (active) | 49.8% | 115% | 51.4% | 22.3% | 88.7% | 100% | 61.1% | -78.7% (active) | -22.3% (active) | 95.9% | 93.5% | 33.1% | 101% | 60.5% | 36.3% | 94.2% | 99.6% | 0.712% (active) | 13.5%
10 | O=C(NCCCNc1cc(-c2cn(-c3ccccc3)nc2-c2cccc(O)c2)ccn1)Nc1cc(C(F)(F)F)cc(C(F)(F)F)c1 | 33.4% | 31.7% | 64.2% | 68.5% | 51.5% | 39.9% | 55.7% | 73% | 81.2% | 83.7% | 88.1% | 73.3% | 79.4% | 51.4% | 93.4% | 92.6% | 74.1% | 71.4% | 63.1% | 43.3%
11 | Nc1nc(N)c2c(n1)NC(c1ccccc1)CC(c1ccc(Nc3nc(NCCO)nc(Nc4ccc(Cl)cc4)n3)cc1)=N2 (stereo not given) | -58% (active) | -87.6% (active) | 112% | -77.1% (active) | 11.9% | 15.1% | 55.6% | 96.7% | -86.1% (active) | 109% | 71.9% | 92.6% | 49.4% | 43.9% | 63.7% | 70.2% | 61% | 71.3% | -11.2% (active) | 1.48% (active)
12 | CCn1c2ccc(/C=N/NS(=O)(=O)CCN(C)C)cc2c2cc(/C=N/NS(=O)(=O)CCN(C)C)ccc21 | 108% | 103% | 107% | 100% | 99.8% | 100% | -96.7% (active) | 98.6% | 98.6% | 106% | 105% | 110% | 99.3% | 88% | 88.1% | 97% | 82.1% | 69.8% | 103% | 103%
13 | COc1ccc(-c2cc(-c3cccc4ccccc34)n3c(n2)nc2ccccc23)cc1OC | 27.4% | 21.5% | 40.7% | 16.7% | 20.4% | 30.8% | 17.9% | 20% | 30.9% | 51.5% | 98.2% | 69.2% | 10.9% | 29.4% | 53.1% | 8.14% (active) | 17.3% | 38% | 3.68% (active) | 7.55% (active)
14 | COc1ccc(NC2=C(Cl)C(=O)C(C)=C(C)C2=O)cc1 | 94.8% | 106% | 71.7% | 95.2% | 88.6% | 74.7% | 97.7% | 91% | 65.8% | 103% | 89.6% | 31.4% | 87.7% | 89.9% | 149% | 88.8% | 91.5% | 83.3% | 2.14% (active) | 21.8%
15 | CCC(=O)Nc1cc(Nc2cc(NC3CC3)n3ncc(C#N)c3n2)ccc1C | 13% | 25.8% | -9.89% (active) | 25.9% | 19.5% | 19.7% | 15.2% | 18.9% | 21.1% | 46.3% | 32.6% | 39.1% | 43.4% | 19.7% | 15.5% | 13.8% | 14.7% | -21.5% (active) | 17.1% | 40.1%
